Data on 35 compounds can be found in the supplement of paper PMC6609913.

In the experiment the test system is V-C8 + BRCA2 (BRCA2-proficient hamster cells). Briefly: normalised cell viability (fraction of plate median); higher = more viable cells (less toxic). The note with it: 5 µM. The procedure, abridged:
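Hamster V-C8 cells with and without restored BRCA2 were exposed in 96-well plates to library drugs at 5 μM for 3 days (screen 1) or 6 days (screen 2). Cell viability was scored by resazurin assay, then median-plate normalised, averaging triplicate wells.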

Where a name gives a salt, the structure may show the parent alone. ± gives the standard deviation of the averaged measurements. Over roughly 1,300 compounds, “normalised cell viability” has its median near 1; the lowest 2% begin near 0.15. The sample holds the lowest values, similar compounds and a random draw of the others, so the mix is not that of the screen.

With `CCOC(=O)[N-]c1c[n+](N2CCOCC2)no1` [Molsidomine], the normalised cell viability came to 1.04 ± 0.05 (treatment time: 3 days) and 1.1 ± 0.028 (treatment time: 6 days).

As to `CCOC(=O)c1ccc(N)cc1` [Benzocaine], the normalised cell viability reads like this: (treatment time: 3 days) 0.871 ± 0.023; (treatment time: 6 days) 0.9583 ± 0.0066.

In the case of `CCN(CC)CCCC(C)Nc1c2ccc(Cl)cc2nc2ccc(OC)cc12` (stereo not given) [Quinacrine dihydrochloride dihydrate], the normalised cell viability by setting is: (treatment time: 3 days) 0.133 ± 0.0038; (treatment time: 6 days) 0.107 ± 0.0083.

Regarding `N=C(N)NC(=N)NCCc1ccccc1` [Phenformin hydrochloride], the normalised cell viability is, setting by setting: (treatment time: 3 days) 1.01 ± 0.029; (treatment time: 6 days) 0.9752 ± 0.0082.

Take `CC(=O)Nc1c(I)c(NC(C)=O)c(I)c(C(=O)O)c1I` [Diatrizoic acid dihydrate]: the normalised cell viability stood at 0.996 ± 0.035 (treatment time: 3 days) and 1.05 ± 0.077 (treatment time: 6 days).

As to `CC(=O)Oc1cccc2c1C(=O)c1c(OC(C)=O)cc(C(=O)O)cc1C2=O` [Diacerein], the normalised cell viability by setting is: (treatment time: 3 days) 0.749 ± 0.038; (treatment time: 6 days) 0.796 ± 0.027.

In the case of `C[C@@H](O)[C@H]1C(=O)N2C(C(=O)O)=C(S[C@@H]3CN[C@H](C(=O)N(C)C)C3)[C@H](C)[C@H]12` [Meropenem], the normalised cell viability was 1.02 ± 0.037 (treatment time: 3 days) and 1.04 ± 0.053 (treatment time: 6 days).

On to `O=C(CCCCCCC(=O)Nc1ccccc1)NO` [Vorinostat], for which the normalised cell viability (treatment time: 3 days) came out at 0.132 ± 0.0091 and the normalised cell viability (treatment time: 6 days) came to 0.17 ± 0.021.

On to `CCN1CCCC1CNC(=O)c1cc(S(=O)(=O)CC)c(N)cc1OC` (stereo not given) [Amisulpride], for which the normalised cell viability runs as follows: (treatment time: 3 days) 0.974 ± 0.017; (treatment time: 6 days) 0.991 ± 0.058.

`CCN(CC)CCCC(C)Nc1ccnc2cc(Cl)ccc12` (stereo not given) [Chloroquine diphosphate]: the normalised cell viability is, setting by setting: (treatment time: 3 days) 0.852 ± 0.023; (treatment time: 6 days) 0.938 ± 0.082.

Turning to `CC(C)NC(=N)NC(=N)Nc1ccc(Cl)cc1` [Proguanil hydrochloride], the normalised cell viability by setting is: (treatment time: 3 days) 0.211 ± 0.013; (treatment time: 6 days) 0.203 ± 0.015.

In the case of `Cc1cc(/C=C/c2ccc3cc(N(C)C)ccc3[n+]2C)c(C)n1-c1ccccc1` [Pyrvinium pamoate], the normalised cell viability reads like this: (treatment time: 3 days) 0.144 ± 0.0086; (treatment time: 6 days) 0.171 ± 0.014.

`CN(Cc1cc(Br)cc(Br)c1N)C1CCCCC1` [Bromhexine hydrochloride]: the normalised cell viability by setting is: (treatment time: 3 days) 0.949 ± 0.042; (treatment time: 6 days) 1.02 ± 0.072.

With `Cn1c(=O)c2c(ncn2C)n(C)c1=O` [Caffeine], the normalised cell viability is, setting by setting: (treatment time: 3 days) 0.998 ± 0.053; (treatment time: 6 days) 0.996 ± 0.057.

Take `CCN(Cc1ccncc1)C(=O)C(CO)c1ccccc1` (stereo not given) [Tropicamide]: the normalised cell viability turned out to be 1.065 ± 0.0083 (treatment time: 3 days) and 1.01 ± 0.043 (treatment time: 6 days).

Consider `CC(=O)Nc1ccc(CC(=O)O)cc1` [Actarit], for which the normalised cell viability by setting is: (treatment time: 3 days) 1.038 ± 0.0059; (treatment time: 6 days) 1.07 ± 0.12.

For the compound `O=C(CCCN1CCN(c2ccccn2)CC1)c1ccc(F)cc1` [Azaperone], the normalised cell viability by setting is: (treatment time: 3 days) 1.1 ± 0.34; (treatment time: 6 days) 0.902 ± 0.052.

With `O=C(CCCN1CC=C(n2c(=O)[nH]c3ccccc32)CC1)c1ccc(F)cc1` [Droperidol], the normalised cell viability by setting is: (treatment time: 3 days) 1.05 ± 0.013; (treatment time: 6 days) 1.07 ± 0.015.

With `O=C(O)c1ccccc1OP(=O)(O)O` [Fosfosal], the normalised cell viability was determined as 0.966 ± 0.055 (treatment time: 3 days) and 1.06 ± 0.1 (treatment time: 6 days).

Consider `Cc1cc(=O)n(-c2ccccc2)n1C` [Antipyrine], for which the normalised cell viability came out at 0.997 ± 0.038 (treatment time: 3 days) and 1.02 ± 0.046 (treatment time: 6 days).

For the compound `CN(N=O)C(=O)N[C@@H](C=O)[C@@H](O)[C@H](O)[C@H](O)CO` [Streptozotocin], the normalised cell viability by setting is: (treatment time: 3 days) 1.07 ± 0.073; (treatment time: 6 days) 1.06 ± 0.053.

For `CC(C)[C@H]1CC[C@H](C(=O)N[C@H](Cc2ccccc2)C(=O)O)CC1` [Nateglinide], the normalised cell viability runs as follows: (treatment time: 3 days) 1.04 ± 0.051; (treatment time: 6 days) 1.04 ± 0.091.

On to `CN1CCCC(CC2c3ccccc3Sc3ccccc32)C1` (stereo not given) [Metixene hydrochloride], for which the normalised cell viability (treatment time: 3 days) worked out at 0.867 ± 0.014 and the normalised cell viability (treatment time: 6 days) was determined as 0.888 ± 0.012.

For the compound `CO[C@H]1C[C@H](O[C@H]2[C@H](C)[C@@H](O[C@@H]3O[C@H](C)C[C@H](N(C)C)[C@H]3OC(C)=O)[C@@H](C)C[C@@]3(CO3)C(=O)[C@H](C)[C@@H](OC(C)=O)[C@@H](C)[C@@H](C)OC(=O)[C@@H]2C)O[C@@H](C)[C@@H]1OC(C)=O` [Troleandomycin], the normalised cell viability worked out at 1.08 ± 0.027 (treatment time: 3 days) and 1.06 ± 0.04 (treatment time: 6 days).

In the case of `CC(C)(C)NCC(O)COc1cccc2c1CCC(=O)N2` (stereo not given) [Carteolol hydrochloride], the normalised cell viability reads like this: (treatment time: 3 days) 1.06 ± 0.052; (treatment time: 6 days) 1.06 ± 0.044.

As to `COCCCC/C(=N\OCCN)c1ccc(C(F)(F)F)cc1` [Fluvoxamine maleate], the normalised cell viability by setting is: (treatment time: 3 days) 0.97 ± 0.029; (treatment time: 6 days) 1.17 ± 0.13.

As to `CN1CCCN=C1/C=C/c1cccs1` [Pyrantel tartrate], the normalised cell viability by setting is: (treatment time: 3 days) 1.04 ± 0.05; (treatment time: 6 days) 1.03 ± 0.026.

With `N=C(NCCCCCCNC(=N)NC(=N)Nc1ccc(Cl)cc1)NC(=N)Nc1ccc(Cl)cc1` [Chlorhexidine], the normalised cell viability stood at 0.117 ± 0.0076 (treatment time: 3 days) and 0.103 ± 0.0066 (treatment time: 6 days).

Take `O=C1NCC2(CCN(CCc3ccccc3)CC2)O1` [Fenspiride hydrochloride]: the normalised cell viability by setting is: (treatment time: 3 days) 1.03 ± 0.051; (treatment time: 6 days) 1.06 ± 0.068.

On to `O=C(CCCCC(=O)Nc1c(I)cc(I)c(C(=O)O)c1I)Nc1c(I)cc(I)c(C(=O)O)c1I` [Iodipamide], for which the normalised cell viability came out at 1.07 ± 0.05 (treatment time: 3 days) and 1.02 ± 0.06 (treatment time: 6 days).

Take `NS(=O)(=O)c1cc(Cl)c(Cl)c(S(N)(=O)=O)c1` [Dichlorphenamide]: the normalised cell viability runs as follows: (treatment time: 3 days) 1.09 ± 0.05; (treatment time: 6 days) 0.961 ± 0.035.

Turning to `CCN(CCO)CCCC(C)Nc1ccnc2cc(Cl)ccc12` (stereo not given) [Hydroxychloroquine sulfate], the normalised cell viability reads like this: (treatment time: 3 days) 0.606 ± 0.024; (treatment time: 6 days) 0.666 ± 0.032.

Regarding `CCCCN1CCCCC1C(=O)Nc1c(C)cccc1C` (stereo not given) [Bupivacaine hydrochloride], the normalised cell viability is 0.962 ± 0.049 (treatment time: 3 days) and 1.03 ± 0.038 (treatment time: 6 days).

As to `O=C(CCCN1CCC(O)(c2ccc(Br)cc2)CC1)c1ccc(F)cc1` [Bromperidol], the normalised cell viability was determined as 0.976 ± 0.027 (treatment time: 3 days) and 0.979 ± 0.038 (treatment time: 6 days).

Turning to `CN(C)CCC[C@@]1(c2ccc(F)cc2)OCc2cc(C#N)ccc21` [Escitalopram], the normalised cell viability runs as follows: (treatment time: 3 days) 1.1 ± 0.041; (treatment time: 6 days) 1.01 ± 0.067.
